Assay results taken from PubChem BioAssay.
Activity calls are given as the source filed them.

Columns and labels:
[1] = tested on: PRMT1 (protein arginine N-methyltransferase 1); experiment: small molecules binding arginine methyltransferase PRMT1 – biochemical, small-molecule microarray, 635 nm fluorescence, primary screen (AID 1088); details: higher = more signal;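 also: binding of Prmt1 protein to compounds spotted on small-molecule microarray slides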
[2] = growth effects on S. cerevisiae YJM789 – YJM789 clinical isolate, OD600, 24 h, basal, primary screen (AID 1089); details: higher = more signal, called active from +8 up or from −8 down;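 also: growth of clinical yeast isolate S. cerevisiae YJM 789 seeded 1000 cells per well; test concentration not given here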
[3] = S. pombe growth modifiers, basal conditions – strain 972, OD600, 24 h, no modulator, primary screen (AID 1090);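 also: basal condition with compound alone and no growth modifier present; test concentration not given here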; details: S. pombe 972 growth, higher = more signal, called active from +8 up or from −8 down
[4] = budding yeast growth modifiers under rapamycin – strain BY4716, OD600, 96 h, primary screen (AID 1091); also: test concentration not given here; details: S. cerevisiae BY4716 + rapamycin, higher = more signal, called active from +8 up or from −8 down
[5] = biological target: Torsin-1A-interacting protein 2 (Homo sapiens) (UniProt Q8NFQ8); experiment: small molecules binding lysate-expressed LULL1 – cell lysate, human LULL1 lysate, 635/667 nm fluorescence, primary screen (AID 1092); details: small-molecule microarray, hLULL1 lysate binding, 635 nm fluorescence; higher = more signal;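 also: probe is lysate of COS7 cells overexpressing human LULL1; score merges per-feature 667 nm fluorescence with signal-to-noise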
Chain of Torsin-1A-interacting protein 2 (Homo sapiens) (Q8NFQ8 whole entry, looked up): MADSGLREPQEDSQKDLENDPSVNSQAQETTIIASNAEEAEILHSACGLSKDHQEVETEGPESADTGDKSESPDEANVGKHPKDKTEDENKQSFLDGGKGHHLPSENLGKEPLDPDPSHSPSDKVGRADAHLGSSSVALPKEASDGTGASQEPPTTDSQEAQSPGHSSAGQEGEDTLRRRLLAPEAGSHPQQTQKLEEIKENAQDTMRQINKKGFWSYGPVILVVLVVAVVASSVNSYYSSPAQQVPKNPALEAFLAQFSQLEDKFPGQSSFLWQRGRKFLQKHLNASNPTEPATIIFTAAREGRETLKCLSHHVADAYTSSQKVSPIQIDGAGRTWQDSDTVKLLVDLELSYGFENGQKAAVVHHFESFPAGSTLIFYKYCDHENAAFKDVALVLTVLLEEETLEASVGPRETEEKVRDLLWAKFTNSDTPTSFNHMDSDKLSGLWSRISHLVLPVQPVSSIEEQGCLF

[6] = optical density change of DRC41 E. coli – strain DRC41, OD650, 24 h, E. coli filamentation project, primary screen (AID 1093);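 also: MC1000 strain lacking acrAB efflux and sulA so SOS filamentation is blocked; test concentration not given here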; details: E. coli DRC41 growth, higher = more signal, called active from +8 up or from −8 down
[7] = probe aLefty2 binding to arrayed compounds – biochemical, biotinylated probe, 635/667 nm fluorescence, primary screen (AID 1094); details: small-molecule microarray, higher = more signal;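 also: score merges spot fluorescence near 667 nm with spot signal-to-noise ratio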
[8] = tested on: Noggin (protein binding on small-molecule microarray); experiment: small molecules binding Noggin protein – biochemical, 635/667 nm fluorescence, primary screen (AID 1095); details: 635 nm fluorescence, higher = more signal;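 also: score merges 667 nm feature fluorescence with signal to noise over triplicate slides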
[9] = biological target: Neurogenic locus notch homolog protein 3 (Homo sapiens) (UniProt Q9UM47); experiment: small molecules binding NOTCH3 protein – biochemical, 635/667 nm fluorescence, primary screen (AID 1096); details: small-molecule microarray, 635 nm fluorescence, higher = more signal
Chain of Neurogenic locus notch homolog protein 3 (Homo sapiens) (Q9UM47 whole entry, looked up): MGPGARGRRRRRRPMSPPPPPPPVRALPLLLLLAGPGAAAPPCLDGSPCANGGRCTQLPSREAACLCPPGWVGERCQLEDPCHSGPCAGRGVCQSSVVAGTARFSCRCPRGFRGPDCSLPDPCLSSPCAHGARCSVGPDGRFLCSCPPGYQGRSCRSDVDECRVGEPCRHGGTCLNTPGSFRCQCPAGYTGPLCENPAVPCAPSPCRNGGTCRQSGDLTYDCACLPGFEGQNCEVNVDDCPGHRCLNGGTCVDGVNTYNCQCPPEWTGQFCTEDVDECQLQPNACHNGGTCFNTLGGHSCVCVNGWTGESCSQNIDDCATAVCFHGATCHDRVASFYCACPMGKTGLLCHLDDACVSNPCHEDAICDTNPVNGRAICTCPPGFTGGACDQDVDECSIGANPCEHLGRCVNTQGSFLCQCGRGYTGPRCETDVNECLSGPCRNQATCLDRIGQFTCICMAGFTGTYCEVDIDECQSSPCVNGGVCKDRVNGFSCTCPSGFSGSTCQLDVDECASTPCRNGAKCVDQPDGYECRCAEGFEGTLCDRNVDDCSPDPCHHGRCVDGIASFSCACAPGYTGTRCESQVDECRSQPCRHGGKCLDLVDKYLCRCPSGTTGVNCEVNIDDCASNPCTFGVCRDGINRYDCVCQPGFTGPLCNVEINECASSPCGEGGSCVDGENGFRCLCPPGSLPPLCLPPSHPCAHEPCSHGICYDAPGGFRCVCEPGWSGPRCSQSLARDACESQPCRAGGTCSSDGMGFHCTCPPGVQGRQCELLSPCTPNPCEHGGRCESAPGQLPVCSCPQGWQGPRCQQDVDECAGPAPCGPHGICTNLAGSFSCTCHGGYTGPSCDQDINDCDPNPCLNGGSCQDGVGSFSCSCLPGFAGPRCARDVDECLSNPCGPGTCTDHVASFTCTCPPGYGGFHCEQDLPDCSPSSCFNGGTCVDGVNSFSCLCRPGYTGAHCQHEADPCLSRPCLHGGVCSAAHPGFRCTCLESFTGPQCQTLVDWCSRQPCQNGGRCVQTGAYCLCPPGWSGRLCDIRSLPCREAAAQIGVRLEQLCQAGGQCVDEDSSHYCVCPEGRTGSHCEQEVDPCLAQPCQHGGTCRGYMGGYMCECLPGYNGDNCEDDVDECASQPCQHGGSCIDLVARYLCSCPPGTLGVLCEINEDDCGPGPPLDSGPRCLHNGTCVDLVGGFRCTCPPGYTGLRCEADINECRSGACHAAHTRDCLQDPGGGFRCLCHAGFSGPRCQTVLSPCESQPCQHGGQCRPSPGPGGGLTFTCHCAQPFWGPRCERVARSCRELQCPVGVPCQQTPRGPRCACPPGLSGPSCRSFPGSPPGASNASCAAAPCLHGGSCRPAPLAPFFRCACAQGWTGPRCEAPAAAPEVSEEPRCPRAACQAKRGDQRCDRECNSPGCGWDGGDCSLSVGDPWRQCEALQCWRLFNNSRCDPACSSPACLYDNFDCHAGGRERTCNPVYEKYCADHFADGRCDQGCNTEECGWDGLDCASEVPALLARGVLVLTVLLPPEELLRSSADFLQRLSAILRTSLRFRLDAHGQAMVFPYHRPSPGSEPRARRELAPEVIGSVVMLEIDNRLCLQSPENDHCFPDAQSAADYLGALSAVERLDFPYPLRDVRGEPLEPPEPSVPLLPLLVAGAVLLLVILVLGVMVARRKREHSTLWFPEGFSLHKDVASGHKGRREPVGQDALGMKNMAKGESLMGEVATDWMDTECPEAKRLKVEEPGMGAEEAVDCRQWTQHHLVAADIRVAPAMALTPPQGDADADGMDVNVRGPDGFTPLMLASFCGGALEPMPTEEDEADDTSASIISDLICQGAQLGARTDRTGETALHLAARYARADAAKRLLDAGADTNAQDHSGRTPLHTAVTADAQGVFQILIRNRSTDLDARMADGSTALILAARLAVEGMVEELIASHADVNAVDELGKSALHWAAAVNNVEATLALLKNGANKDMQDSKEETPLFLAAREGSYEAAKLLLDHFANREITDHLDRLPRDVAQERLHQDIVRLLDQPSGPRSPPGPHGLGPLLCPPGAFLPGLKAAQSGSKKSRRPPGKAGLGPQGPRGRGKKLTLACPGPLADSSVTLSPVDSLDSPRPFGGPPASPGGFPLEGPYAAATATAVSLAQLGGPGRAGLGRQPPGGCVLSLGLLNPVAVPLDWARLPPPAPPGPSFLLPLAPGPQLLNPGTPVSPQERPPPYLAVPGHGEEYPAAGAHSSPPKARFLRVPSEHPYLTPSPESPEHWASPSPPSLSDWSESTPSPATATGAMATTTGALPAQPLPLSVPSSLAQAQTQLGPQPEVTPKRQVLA

[10] = probe aEGFR binding to arrayed compounds – biochemical, biotinylated probe, 635/667 nm fluorescence, primary screen (AID 1097); details: small-molecule microarray, higher = more signal;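 also: probe is a biotinylated anti-EGFR antibody binding compounds printed on slides; score combines fluorescence near 667 nm and signal to noise of each spot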
[11] = tested on: Plasmodium falciparum Sir2 (PF13_0152, Sir2A); experiment: Plasmodium falciparum Sir2A binding compounds – biochemical, small-molecule microarray, 635 nm fluorescence, primary screen (AID 1098); details: fluorescence 635 nm, higher = more signal;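 also: score merges spot fluorescence intensity with its signal-to-noise ratio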
[12] = probe aDKK1 binding to arrayed compounds – biochemical, biotinylated probe, 635/667 nm fluorescence, primary screen (AID 1099); details: small-molecule microarray, higher = more signal;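 also: score merges 667nm spot fluorescence with signal to noise across triplicate slides; reference of the scale not given here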
[13] = probe aCHRDL2 binding to arrayed compounds – biochemical, biotinylated probe, 635/667 nm fluorescence, primary screen (AID 1100); details: small-molecule microarray, higher = more signal
[14] = change in splice reporter luminescence, either direction, cell-based, HEK293, spliceosome inhibition project, primary screen (AID 1101); details: HEK293 splicing luciferase reporter, 24 h, higher = more signal, called active from +8 up or from −8 down;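 also: HEK293 cells carrying a splicing-competent luciferase reporter gene; test concentration not given here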
[15] = biological target: Fibroblast growth factor 10 (Homo sapiens) (UniProt O15520); experiment: compounds binding fibroblast growth factor 10 – biochemical, small-molecule microarray, 635 nm fluorescence, primary screen (AID 1102); details: FGF10 binding, fluorescence 635 nm, higher = more signal
Chain of Fibroblast growth factor 10 (Homo sapiens) (O15520 whole entry, looked up): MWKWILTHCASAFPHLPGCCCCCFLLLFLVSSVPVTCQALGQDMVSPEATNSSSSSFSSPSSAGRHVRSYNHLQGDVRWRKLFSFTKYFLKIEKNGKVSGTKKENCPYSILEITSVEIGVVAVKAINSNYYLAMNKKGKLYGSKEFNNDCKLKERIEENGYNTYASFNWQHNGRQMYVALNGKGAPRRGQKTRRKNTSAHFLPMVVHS

[16] = tested on: glycogen synthase kinase-3 (GSK3A per assay name; protocol says GSK3B); experiment: compounds binding glycogen synthase kinase-3 – biochemical, small-molecule microarray, 635 nm fluorescence, GSK3A, primary screen (AID 1103); details: fluorescence 635 nm, higher = more signal; also: the record names both GSK3A and GSK3B
[17] = biological target: Epidermal growth factor receptor (Homo sapiens) (UniProt P00533); experiment: compounds binding epidermal growth factor receptor – biochemical, small-molecule microarray, 635 nm fluorescence, primary screen (AID 1104); details: EGFR binding, higher = more signal;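 also: score merges 667 nm emission intensity with spot signal to noise over triplicate slides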
Chain of Epidermal growth factor receptor (Homo sapiens) (P00533 whole entry, looked up): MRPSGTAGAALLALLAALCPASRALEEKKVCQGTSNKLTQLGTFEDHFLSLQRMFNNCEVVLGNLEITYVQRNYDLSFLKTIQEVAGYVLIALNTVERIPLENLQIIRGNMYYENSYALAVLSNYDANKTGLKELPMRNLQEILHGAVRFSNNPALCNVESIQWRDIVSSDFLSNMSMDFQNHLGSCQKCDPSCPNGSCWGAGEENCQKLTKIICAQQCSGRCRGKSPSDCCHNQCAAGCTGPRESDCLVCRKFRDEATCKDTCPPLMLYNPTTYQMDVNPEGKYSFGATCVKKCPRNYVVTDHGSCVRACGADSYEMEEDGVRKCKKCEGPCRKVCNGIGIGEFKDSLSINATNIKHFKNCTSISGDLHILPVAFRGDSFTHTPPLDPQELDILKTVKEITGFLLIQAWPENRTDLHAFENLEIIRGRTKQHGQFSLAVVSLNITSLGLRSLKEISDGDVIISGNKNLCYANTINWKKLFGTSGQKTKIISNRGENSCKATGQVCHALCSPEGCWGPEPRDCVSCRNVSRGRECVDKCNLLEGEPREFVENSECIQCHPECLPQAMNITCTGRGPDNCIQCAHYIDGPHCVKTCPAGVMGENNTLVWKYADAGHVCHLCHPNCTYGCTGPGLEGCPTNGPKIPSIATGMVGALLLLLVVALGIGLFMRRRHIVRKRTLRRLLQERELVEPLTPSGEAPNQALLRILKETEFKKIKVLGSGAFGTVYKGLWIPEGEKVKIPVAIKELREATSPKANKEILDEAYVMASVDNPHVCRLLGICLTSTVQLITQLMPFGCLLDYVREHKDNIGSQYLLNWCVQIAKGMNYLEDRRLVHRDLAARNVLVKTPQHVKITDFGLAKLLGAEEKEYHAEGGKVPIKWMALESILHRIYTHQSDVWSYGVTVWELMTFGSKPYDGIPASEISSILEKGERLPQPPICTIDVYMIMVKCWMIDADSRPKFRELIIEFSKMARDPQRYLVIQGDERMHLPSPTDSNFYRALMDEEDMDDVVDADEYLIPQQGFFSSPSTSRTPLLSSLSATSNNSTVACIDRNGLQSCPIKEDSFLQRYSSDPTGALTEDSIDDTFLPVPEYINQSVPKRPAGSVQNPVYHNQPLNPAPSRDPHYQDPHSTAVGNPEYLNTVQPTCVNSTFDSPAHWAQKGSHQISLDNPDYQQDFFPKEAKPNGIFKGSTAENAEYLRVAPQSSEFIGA

[18] = biological target: Follistatin-related protein 3 (Homo sapiens) (UniProt O95633); experiment: compounds binding follistatin-related protein 3 – biochemical, small-molecule microarray, 635 nm fluorescence, primary screen (AID 1105); details: FSTL3 binding, higher = more signal;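 also: score merges emission near 667 nm and signal to noise per printed spot across three slides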
Chain of Follistatin-related protein 3 (Homo sapiens) (O95633 whole entry, looked up): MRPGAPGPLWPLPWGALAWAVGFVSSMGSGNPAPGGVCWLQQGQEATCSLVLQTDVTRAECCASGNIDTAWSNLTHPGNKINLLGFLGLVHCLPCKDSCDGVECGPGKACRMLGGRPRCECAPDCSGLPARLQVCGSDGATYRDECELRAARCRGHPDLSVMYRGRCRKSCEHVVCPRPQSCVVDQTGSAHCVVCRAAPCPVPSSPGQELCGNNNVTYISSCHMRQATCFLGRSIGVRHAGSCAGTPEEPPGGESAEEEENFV

[19] = biological target: Dickkopf-related protein 1 (Homo sapiens) (UniProt O94907); experiment: small molecules binding DKK1 protein – biochemical, small-molecule microarray, 635 nm fluorescence scan, primary screen (AID 1106); details: higher = more signal;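 also: score merges emission near 667 nm with signal to noise over three replicate slides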
Chain of Dickkopf-related protein 1 (Homo sapiens) (O94907 whole entry, looked up): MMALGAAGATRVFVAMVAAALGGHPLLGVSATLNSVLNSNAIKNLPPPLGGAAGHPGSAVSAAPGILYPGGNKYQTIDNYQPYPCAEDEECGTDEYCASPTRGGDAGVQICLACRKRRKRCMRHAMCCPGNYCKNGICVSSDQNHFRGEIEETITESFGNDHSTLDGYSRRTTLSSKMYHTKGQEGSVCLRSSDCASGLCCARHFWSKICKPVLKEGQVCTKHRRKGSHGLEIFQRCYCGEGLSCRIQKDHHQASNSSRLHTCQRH

[20] = tested on: Inhibin beta A chain (activin A); experiment: small molecules binding activin A – biochemical, small-molecule microarray, 635 nm fluorescence scan, primary screen (AID 1107); details: INHBA, higher = more signal;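 also: mouse activin A protein probed at 4.33 µg/mL on printed slides; score merges bound-protein fluorescence near 667 nm with spot signal-to-noise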

| Compound | composite z-score [1] | z-score [2] | z-score [3] | z-score [4] | composite z-score [5] | z-score [6] | composite z-score [7] | composite z-score [8] | composite z-score [9] | composite z-score [10] | composite z-score [11] | composite z-score [12] | composite z-score [13] | z-score [14] | composite z-score [15] | composite z-score [16] | composite z-score [17] | composite z-score [18] | composite z-score [19] | composite z-score [20] |
| --- | --- | --- | --- | --- | --- | --- | --- | --- | --- | --- | --- | --- | --- | --- | --- | --- | --- | --- | --- | --- |
| [N-]=[N+]=NCc1ccccc1[C@H]1OC(c2ccc(OCCCO)cc2)=N[C@@]1(Cc1ccccc1N=[N+]=[N-])C(=O)N1CCCCC1 | 1.53 | 0.401 (inactive) | 0.763 (inactive) | 2.23 (inactive) | 3.44 | 0.203 (inactive) | 0.352 | 0.667 | 1.12 | 0.23 | 1.31 | 1.11 | 1.06 | 0.532 (inactive) | 1.42 | 1.29 | 0.363 | 1.25 | 0.256 | 1.23 |
| COc1ccc([Si](C)(C)[C@@H]2[C@@H](CC(=O)N(CCO)Cc3ccccc3)O[C@]3(C(=O)N(C)c4c(Br)cc(C)cc43)[C@H]2C)cc1 | 1.37 | -0.8 (inactive) | 0.0424 (inactive) | 0.991 (inactive) | 0.214 | -1.37 (inactive) | -0.149 | 1.56 | 0.92 | -0.0978 | 0.717 | -0.298 | -0.237 | -1.92 (inactive) | 1.1 | -0.27 | 0.729 | 1.09 | 0.834 | 1.02 |
| COCCCNC(=O)[C@@]1(C)c2ccccc2C(=O)N(c2ccc(C)cn2)[C@H]1c1ccc(CO)cc1 | 0.194 | -0.435 (inactive) | -0.473 (inactive) | -1.67 (inactive) | 3.55 | 0.288 (inactive) | -0.428 | -0.978 | -0.99 | -0.427 | 0.963 | -0.748 | -0.75 | 0.532 (inactive) | -1.15 | -0.799 | -0.626 | -0.551 | -0.813 | 0.534 |
